Records with an inconclusive call do not appear. Entries that show only a call come without a potency. Calls of active or inactive are those of the source. Calls come from the whole dose curve.
Test: p53 small molecule agonists, cell-based qHTS assay with human liver microsomes (AID 1963577);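 note: p53 response element beta-lactamase reporter cells with liver microsomes plus NADPH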
In short: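 p53RE-bla cells; 5 h settle, 37 C/5% CO2; cpd + HLM 0.5 mg/mL + NADPH 0.5 mg/mL (final); 16 h 37 C; LiveBLAzer 2 h RT dark; fluorescence readout.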

Question: With `CCCCCCCCCCCCCCC[C@H](O)[C@@H](N)CO` as the compound, how does the Potency read?
Answer: Its Potency is “inactive”.

Question: With `CCOc1ccc(O)cc1` as the compound, how does the Potency read?
Answer: The Potency was “inactive”.

Question: For `CCN(CC)c1ccc2c(c1)Oc1cc(N(CC)CC)ccc1C21OC(=O)c2ccccc21`, which Potency is on record?
Answer: The Potency was “inactive”.

Question: With `CC(=O)NCCCS(=O)(=O)O` as the compound, how does the Potency read?
Answer: The Potency was “inactive”.

Question: Which Potency does the source give for `Cc1cc(C)c(C)c(C)c1` here?
Answer: Its Potency is “inactive”.

Question: Which Potency does the source give for `CCN1CCN(C(=O)N[C@@H](C(=O)N[C@@H]2C(=O)N3C(C(=O)O)=C(CSc4nnnn4C)CS[C@H]23)c2ccc(O)cc2)C(=O)C1=O` here?
Answer: Its Potency is “inactive”.

Question: With `COC(=O)c1ccc(C(=O)O)cc1` as the compound, how does the Potency read?
Answer: Its Potency is “inactive”.

Question: Which Potency does the source give for `C=COCCOCCOC=C` here?
Answer: Its Potency is “inactive”.

Question: Which Potency does the source give for `CC1=CCCC(C)(C)C12CCC(C)O2` (stereo not given) here?
Answer: Its Potency is “inactive”.

Question: For `O=C(Cl)c1cc(Cl)cc(Cl)c1`, which Potency is on record?
Answer: Its Potency is “inactive”.

Question: For `CCCOc1sc(C(=O)N2CCC(c3cc(CN)ccc3F)CC2)c(C)c1Br`, which Potency is on record?
Answer: Its Potency is “inactive”.

Question: For `CCCCCCNC(=O)n1cc(F)c(=O)[nH]c1=O`, which Potency is on record?
Answer: The Potency was “inactive”.

Question: With `CCCCCCCCOC(=O)c1cc(O)c(O)c(O)c1` as the compound, how does the Potency read?
Answer: Its Potency is “inactive”.

Question: Which Potency does the source give for `CC=O` here?
Answer: The Potency was “inactive”.

Question: For `O=C(Cl)c1ccc(F)c(Cl)c1`, which Potency is on record?
Answer: Its Potency is “inactive”.
